The text below walks through data of PubChem BioAssay (NCI).

SMILES strings stand for the structures. Values joined by “and” are separate entries in the source; they are usually repeats but may differ in a detail not shown here. Equal entries are not always repeated. The panel holds about 83,000 compounds, 20% with a hit somewhere; the sample as a whole holds those more often.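 Plates (96-well) were seeded with cells, treated with compound at one concentration, and incubated for 48 hours before percent growth was determined.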 Active and inactive are the calls of the source. How the source made its calls: active means growth percent below 10; inactive means the rest.

For one test, the system named is UACC-62 melanoma. In words: NCI-60 one-dose screen, 48 h (100 = growth as untreated, 0 = no growth, -100 = all killed). The settings on record: 10 µM unless noted.
Take `Cc1ccc2nc3c(nc2c1)-c1cccc2cccc-3c12`: the growth is 79.6% (inactive).
Still for that read-out and setting: then `CC(C)N=c1cc2n(-c3ccc(Cl)cc3)c3ccccc3nc-2cc1Nc1ccc(Cl)cc1`, with 36% (inactive) and 34.9% (inactive) and 32.9% (inactive); and `CCN(CC)CCCC(C)Nc1ccnc2cc(Oc3ccccc3)ccc12` (stereo unspecified), with 60.9% (inactive) and 92.8% (inactive).
As for `CN1C(=O)C(N=Nc2ccc([N+](=O)[O-])cc2)SC1=S` (stereo unspecified), the growth is 29.8% (inactive) and 38.4% (inactive).
With `COc1ccccc1NC(=O)OCC#CCOC(=O)Nc1ccccc1OC`, the growth was 83.7% (inactive) and 73.2% (inactive).
Regarding `O[C@H](c1cc(C(F)(F)F)nc2c(C(F)(F)F)cccc12)[C@@H]1CCCCN1`, the growth was 70.5% (inactive) and 67.8% (inactive).
For `N#C/C(=C1C=C/C(=N/O)C(Br)=C/1)c1ccccc1`, the growth was 33.1% (inactive).
As for `CC1=C[C@H]2c3c(c(O)c(O)c4oc5cc(O)cc(O)c5c(=O)c34)[C@H](c3cc(O)c(O)c4oc5cc(O)cc(O)c5c(=O)c34)[C@H]2C(C)(C)C1`, the growth is -43.1% (active) and -68.9% (active).
On to `COc1ccc(/C(C#N)=C/c2ccccn2)cc1`, for which the growth was 93.8% (inactive) and 114% (inactive).
The same measure, in the same setting: then `CC(=O)Oc1cc(C(=O)O)cc(OC(C)=O)c1OC(C)=O`, with 93.7% (inactive) and 103% (inactive); and `COc1ccc(Cn2c(NCCN=C(N)N)nc(=O)n(Cc3ccc(F)cc3)c2=O)cc1`, with 112% (inactive) and 98.4% (inactive).

Another test deals with LOX IMVI melanoma. The description is as above. The settings on record: 10 µM unless noted.
`CC1CCCC(=O)O1` (stereo unspecified): the growth is 96.3% (inactive) and 97.2% (inactive).
On the same count and under the same terms, the result for `Cc1ccc(S(=O)(=O)NCN2C(=O)c3ccccc3C2=O)cc1` reads 109% (inactive); that for `O=C(N/N=C/c1cccc2ccccc12)C1CC1`, 91.8% (inactive); that for `CN(C)CCCNC1=C(Cl)C(=O)c2ccccc2C1=O`, -43.5% (active).
Consider `COc1ccc2nc(Cl)cc(C)c2c1`, for which the growth was 105% (inactive) and 113% (inactive).
On to `CN(C)c1ccc(C(=C2C=CC(=[N+](C)C)C=C2)c2ccccc2Cl)cc1`, for which the growth was -57.2% (active) and -97.2% (active).
Regarding `OCc1ccccn1`, the growth is 102% (inactive).
Still for that read-out and setting: then `Nc1ccccc1SC1CC(=O)N(c2cccc3ccccc23)C1=O` (stereo unspecified), with 97.1% (inactive).
As for `CC(=O)Nc1cccc2c1CCCC2`, the growth is 97.1% (inactive) and 93.6% (inactive).
In the case of `CCN1CCN(CCNc2nccc(-c3c(-c4cccc(O)c4)nc4sccn34)n2)S1(=O)=O`, the growth is 37.7% (inactive) and 30.9% (inactive).
Take `NC(=O)c1ccccc1OCC(O)CO` (stereo unspecified): the growth was 104% (inactive).
Still for that read-out and setting: the result for `Nc1ccccc1Nc1ccccc1` reads 85.1% (inactive) and 87% (inactive); that for `N#C/C(=C/c1c(O)ccc2ccccc12)C(N)=O`, 55.9% (inactive).
Consider `Oc1ccc(/C=C/c2ccccc2)cc1`, for which the growth is 55.6% (inactive) and 68.9% (inactive).
Turning to `COc1ccc2ccccc2c1/C=N/N1CCCCC1`, the growth is 93% (inactive).
Same read-out and setting: the result for `O=C(Nc1cccc(-n2ccc3c(NC(=O)c4ccccc4)nccc32)c1)c1ccc(Cl)c(C(F)(F)F)c1` reads -80.3% (active) and 18.4% (inactive).
On to `CCOc1ccc(Nc2c3ccccc3nc3ccccc23)cc1`, for which the growth is 94.5% (inactive) and 3.66% (active) and 11.5% (inactive).
In the case of `CCOc1ccc2cc(-c3nn(CC4CCN(C)CC4)c4ncnc(N)c34)ccc2c1`, the growth was 77.7% (inactive) and 6.18% (active).
For the compound `C[N+](C)(C)CN1C(=O)c2ccccc2C1=O`, the growth is 103% (inactive).
`S=C(S)N1CCCC1`: the growth is 108% (inactive) and 90.2% (inactive).
`O=C1C2=C(C(=O)c3ccccc31)C(O)(S(=O)(=O)O)C(O)(S(=O)(=O)O)C1N=CC=CC21` (stereo unspecified): the growth was 36.7% (inactive) and 24.7% (inactive).
For the compound `O=[N+]([O-])c1ccc2nc3c4ccccc4c4ccccc4c3nc2c1`, the growth is 30.8% (inactive).
The same measure, in the same setting: then `COc1cc2nc(N3CCC[C@@H](NC(=O)C4COc5ccccc5O4)C3)nc(N)c2cc1OC` (stereo partly specified), with 100% (inactive) and 94.7% (inactive); and `CCOC(=O)c1sc(N)nc1-c1ccccc1`, with 95.5% (inactive).
For `CC(C)N=c1cc2n(-c3ccc(Cl)cc3)c3ccccc3nc-2cc1Nc1ccc(Cl)cc1`, the growth is -20.7% (active) and -48.6% (active) and -80.9% (active).
